We go through eight molecules from PubChem BioAssay (Tox21).

Inconclusive results are not listed. The source made the active and inactive calls. Unless noted, calls come from the whole dose curve; as a rule, active = well fitted curve in the direction sought with a large enough effect in the repeat runs; inconclusive = weak or mixed curves; inactive = no such curve, though single readings can be large; an effect the other way counts as inactive or inconclusive.

For assay [1], the target named is Estrogen receptor beta (Homo sapiens) (UniProt Q92731). The experiment in a line: qHTS assay to identify small molecule agonists of the estrogen receptor beta (ER-beta) signaling pathway (AID 1259377; active = well fitted activation curve with a large enough effect in the signal ratio in the repeat runs, not every such curve was filed as active; the % refers to the signal ratio). A digest of the protocol: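 Read-out: beta-lactamase FRET fluorescence. Cell line: ER-beta-UAS-bla HEK293T in 2% charcoal-stripped FBS. Exposure: 16 hr at 37C. Substrate step: 2 h at room temperature.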
(qHTS replaces the single test concentration by a dilution series.)

Assay [2] in a line: qHTS assay to identify small molecule agonists of the androgen receptor (AR) signaling pathway in the presence of an antagonist - cell viability counter screen (AID 1259379). Note: nearly all actives have a fitted effect of over 25% in size. Note: potency is the fitted concentration of half-maximal effect. A digest of the protocol: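 In MDA-kb2 cells (human breast carcinoma, MMTV-luciferase), compounds at 15 concentrations plus 3.0uM nilutamide; 16 hr, 37C, 0% CO2; CellTiter-Fluor fluorescence read for viability.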

Assay [3] in a line: qHTS assay to identify small molecule agonists of the estrogen receptor beta (ER-beta) signaling pathway - cell viability counter screen (AID 1259380). Note: nearly all actives have a fitted effect of over 30% in size. Note: potency is the fitted concentration of half-maximal effect. A digest of the protocol: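 Viability of ER-beta-UAS-bla HEK293T cells was determined by CellTiter-Glo luminescence following 16 hr treatment with test compounds at 37C.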
Assay [4] in a line: qHTS assay to identify small molecule antagonists of the estrogen receptor beta (ER-beta) signaling pathway - cell viability counter screen (AID 1259382). Note: nearly all actives have a fitted effect of over 55% in size. Note: potency is the fitted concentration of half-maximal effect. A digest of the protocol:
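Tox21 10K library tested in qHTS format on ER-beta-bla HEK293T cells stimulated with 1nM E2; 16 hr treatment at 37C. Same-well CellTiter-Glo luminescence served as the cell viability measure.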

The target in assay [5] is Estrogen receptor (Homo sapiens) (UniProt P03372). The experiment in a line: qHTS assay to identify small molecule agonists of the estrogen receptor alpha (ER-alpha) signaling pathway in the presence of an antagonist (AID 1259383; calls by dose curve; note: top concentration of the series differs between compounds; nearly all actives have a fitted effect of over 15% in size). A digest of the protocol:
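In VM7Luc4E2 cells, 4,000 per well, compounds at 15 concentrations were co-incubated 22hr at 37C with 10.0nM final ICI-182,780. Luminescence from the stably transfected 4×ERE-luciferase reporter was recorded 30min after ONE-Glo addition.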

A short description of assay [6]: qHTS assay to identify small molecule agonists of the estrogen receptor alpha (ER-alpha) signaling pathway in the presence of an antagonist - cell viability counter screen (AID 1259386).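 Note: series mostly up to about 92 µM; cells exposed to compounds for 22 h at 37 °C before the viability read; nearly all actives have a fitted effect of over 30% in size.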 A digest of the protocol: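 Fluorescent CellTiter-Fluor viability signal from VM7Luc4E2 cells, with the reagent added during the final hour of a 22hr compound exposure at 37C in the presence of 10.0nM ICI-182,780.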

For assay [7], the target named is Progesterone receptor (Homo sapiens) (UniProt P06401). The assay can be described thus: qHTS assay to identify small molecule agonists of the progesterone receptor (PR) signaling pathway (AID 1346784; calls by dose curve; note: nearly all actives have a fitted effect of over 30% in size). A digest of the protocol: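 Compounds were tested for PR agonism in HEK 293T cells bearing a beta-lactamase gene under UAS control. Treatment lasted 16 hr at 37C; signal came from fluorescence of a FRET substrate.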

Assay [8] in a line: qHTS assay to identify small molecule antagonists of the progesterone receptor (PR) signaling pathway - cell viability counter screen (AID 1346798). Note: nearly all actives have a fitted effect of over 50% in size. Note: potency is the fitted concentration of half-maximal effect. A digest of the protocol:
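Following a 4 hr attachment, PR-UAS-bla HEK293T cells in charcoal-stripped FBS medium were exposed to compounds with R5020 for 16 hr; CellTiter-Glo was added and luminescence read after 30 min at room temperature.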

A short description of assay [9]: qHTS assay to identify small molecule agonists of the progesterone receptor (PR) signaling pathway - cell viability counter screen (AID 1346799; calls by dose curve; note: nearly all actives have a fitted effect of over 45% in size). A digest of the protocol: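 Here, 3,000 PR-UAS-bla HEK293T cells per well were treated with compounds for 16 hr after a 6 hr preincubation at 37C and 5% CO2; cell viability is the CellTiter-Glo luminescence signal.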
A short description of assay [10]: qHTS assay to identify small molecule antagonists of the TGF-beta/Smad signaling pathway - cell viability counter screen (AID 1346824). Note: nearly all actives have a fitted effect of over 50% in size. A digest of the protocol: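 Cytotoxicity counter-screen run in the same wells as the beta-lactamase Smad reporter read: CellTiter-Glo luminescence after 30 min at room temperature. HEK 293T SBE-bla cells had 5 hr compound exposure at 37 C with TGF-beta1 (0.25 ng/mL stock).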

Assay [11] is described as follows: qHTS assay to identify small molecule agonists of the TGF-beta/Smad signaling pathway - cell viability counter screen (AID 1346829). Note: top concentration of the series differs between compounds; nearly all actives have a fitted effect of over 45% in size. A digest of the protocol: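 Cytotoxicity counter screen: CellTiter-Glo luminescence (30 min, room temperature) measured in the SBE-bla HEK 293T reporter wells after 5 hr compound treatment at 37 C and the 2 hr substrate step.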
Assay [12] can be described thus: qHTS assay to identify small molecule agonists of the TGF-beta/Smad signaling pathway (AID 1346859; active = well fitted activation curve with a large enough effect in the signal ratio in the repeat runs, not every such curve was filed as active; the % refers to the signal ratio; note: series mostly up to about 77 µM). A digest of the protocol: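 Each well held 4,000 SBE-bla HEK 293T cells incubated overnight before compound addition; 5 hr later the cleavable FRET substrate went on for 2 hr at room temperature, and fluorescence was read at two emissions.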
For assay [13], the target named is Estrogen receptor beta (Homo sapiens) (UniProt Q92731). The experiment in a line: qHTS assay to identify small molecule antagonists of the estrogen receptor beta (ER-beta) signaling pathway (AID 1259378; active = well fitted inhibition curve with a large enough effect in the signal ratio in the repeat runs, not every such curve was filed as active; the % refers to the signal ratio). A digest of the protocol:
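Antagonist mode: compounds added to beta-lactamase reporter HEK293T ER-beta-UAS cells stimulated with E2 (1nM final), 16 hr at 37C. LiveBLAzer B/G FRET substrate, 2 hours room temperature, fluorescence read-out.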

The target in assay [14] is Progesterone receptor (Homo sapiens) (UniProt P06401). The experiment in a line: qHTS assay to identify small molecule antagonists of the progesterone receptor (PR) signaling pathway (AID 1346795; active = well fitted inhibition curve with a large enough effect in the signal ratio in the repeat runs, not every such curve was filed as active; the % refers to the signal ratio; note: potency is the fitted concentration of half-maximal effect). A digest of the protocol:
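In HEK293T cells bearing the PR-UAS-bla reporter, compound effects on promegestone-driven (1 nM) beta-lactamase expression are assessed after 16 hr using a fluorescent FRET substrate incubated 2 hr at room temperature.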

For assay [15], the target named is Thyrotropin-releasing hormone receptor (Homo sapiens) (UniProt P34981). The assay can be described thus: qHTS assay to identify small molecule antagonists of the thyrotropin-releasing hormone receptor (TRHR) signaling pathway (AID 1346877; active = well fitted inhibition curve with a large enough effect in the repeat runs, not every such curve was filed as active; note: series mostly up to about 51 µM). A digest of the protocol:
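In this cell-based calcium flux format, HEK293 cells expressing TRHR received test compound for 5 min before the agonist TRH (1 nM final). Dye loading lasted 2 h at 37 °C.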

Assay [16] has the same target. The assay can be described thus: qHTS assay to identify small molecule agonists of the thyrotropin-releasing hormone receptor (TRHR) signaling pathway (AID 1346891; calls by dose curve; note: series mostly up to about 58 µM). A digest of the protocol: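 Screening of agonists relied on calcium signalling in HEK293 cells expressing human TRHR: dye loading 2 h at 37 °C preceded compound addition and a 3-min fluorescence time course.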

In assay [17] the target is Androgen receptor (Homo sapiens) (UniProt P10275). The assay can be described thus: qHTS assay to identify small molecule agonists of the androgen receptor (AR) signaling pathway in the presence of an antagonist (AID 1259381; calls by dose curve; note: nearly all actives have a fitted effect of over 15% in size). A digest of the protocol:
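Here, 15-concentration compound series were pin-transferred onto MDA-kb2 MMTV-luciferase cells already dosed with nilutamide (3.0uM final). After 16hr at 37C, ONE-Glo was added and luminescence read 30min later at room temperature.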

Assay [18] can be described thus: qHTS assay to identify small molecule agonists or antagonists of the thyroid stimulating hormone receptor (TSHR) signaling pathway - wild type cell line counter screen (AID 1259384; calls by dose curve). A digest of the protocol:
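Counter screen in untransfected Hek293: compounds (15-point titration, triplicate) plus phosphodiesterase inhibitor Ro20-1724 added after 18 h plating; 30 min RT. Intracellular cAMP via competitive d2/cryptate immunoassay, 1 h incubation.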

The target of assay [19] is Thyrotropin receptor (Homo sapiens) (UniProt P16473). The assay can be described thus: qHTS assay to identify small molecule antagonists of the thyroid stimulating hormone receptor (TSHR) signaling pathway (AID 1259385; calls by dose curve; note: nearly all actives have a fitted effect of over 20% in size). A digest of the protocol:
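Antagonist mode: compound-treated TSHR-expressing HEK293 cells were stimulated with 1.5 ng/mL TSH (final) in presence of Ro20-1724 for 30 min at RT. HTRF cAMP detection after 1 h; each compound tested at 15 concentrations, triplicate.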

Thyrotropin receptor (Homo sapiens), sequence (P16473 whole entry, looked up): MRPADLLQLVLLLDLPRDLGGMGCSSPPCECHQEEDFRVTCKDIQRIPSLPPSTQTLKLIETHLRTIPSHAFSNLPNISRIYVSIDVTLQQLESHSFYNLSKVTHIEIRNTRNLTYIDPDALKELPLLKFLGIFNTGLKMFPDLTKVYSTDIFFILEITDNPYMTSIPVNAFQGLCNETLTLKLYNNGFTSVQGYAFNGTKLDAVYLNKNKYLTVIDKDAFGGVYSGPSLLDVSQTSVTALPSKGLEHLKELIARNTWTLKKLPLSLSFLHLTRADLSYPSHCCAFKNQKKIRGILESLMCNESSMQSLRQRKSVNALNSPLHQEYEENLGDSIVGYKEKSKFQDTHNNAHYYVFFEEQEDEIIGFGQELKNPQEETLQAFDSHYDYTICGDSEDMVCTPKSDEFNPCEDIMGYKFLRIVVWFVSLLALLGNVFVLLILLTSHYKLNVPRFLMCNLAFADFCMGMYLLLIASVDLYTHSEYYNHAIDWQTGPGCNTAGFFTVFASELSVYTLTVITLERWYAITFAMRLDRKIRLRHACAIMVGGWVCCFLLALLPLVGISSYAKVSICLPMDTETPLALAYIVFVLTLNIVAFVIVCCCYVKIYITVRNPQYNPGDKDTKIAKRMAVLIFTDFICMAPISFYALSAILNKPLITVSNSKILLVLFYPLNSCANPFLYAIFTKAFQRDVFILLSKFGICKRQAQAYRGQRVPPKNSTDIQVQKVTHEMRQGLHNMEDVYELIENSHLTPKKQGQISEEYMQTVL
Progesterone receptor (Homo sapiens), sequence (P06401 whole entry, looked up): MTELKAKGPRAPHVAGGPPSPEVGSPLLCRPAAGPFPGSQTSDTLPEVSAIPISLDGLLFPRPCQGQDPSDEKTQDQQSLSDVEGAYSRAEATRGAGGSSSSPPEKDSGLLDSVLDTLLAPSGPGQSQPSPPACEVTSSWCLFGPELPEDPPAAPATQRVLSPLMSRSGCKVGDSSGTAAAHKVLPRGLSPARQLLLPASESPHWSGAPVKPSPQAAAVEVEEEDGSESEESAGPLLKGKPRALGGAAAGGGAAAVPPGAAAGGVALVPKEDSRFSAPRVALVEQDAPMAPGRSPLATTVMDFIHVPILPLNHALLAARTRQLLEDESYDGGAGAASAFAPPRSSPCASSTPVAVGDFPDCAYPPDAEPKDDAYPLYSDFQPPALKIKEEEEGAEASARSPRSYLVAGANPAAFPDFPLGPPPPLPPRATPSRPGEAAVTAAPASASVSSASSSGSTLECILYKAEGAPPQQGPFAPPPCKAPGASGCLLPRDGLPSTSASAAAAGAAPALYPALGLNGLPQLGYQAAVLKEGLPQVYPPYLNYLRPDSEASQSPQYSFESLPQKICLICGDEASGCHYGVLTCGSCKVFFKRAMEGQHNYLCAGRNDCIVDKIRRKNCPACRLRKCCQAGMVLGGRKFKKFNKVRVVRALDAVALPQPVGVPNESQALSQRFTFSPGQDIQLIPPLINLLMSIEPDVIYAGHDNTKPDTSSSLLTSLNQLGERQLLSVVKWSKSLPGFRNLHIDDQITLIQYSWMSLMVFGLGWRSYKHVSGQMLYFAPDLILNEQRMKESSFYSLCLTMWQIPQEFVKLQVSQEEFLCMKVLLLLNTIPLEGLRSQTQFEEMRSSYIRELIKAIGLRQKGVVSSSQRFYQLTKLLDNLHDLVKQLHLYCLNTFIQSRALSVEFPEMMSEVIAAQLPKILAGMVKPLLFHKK
Estrogen receptor beta (Homo sapiens), sequence (Q92731 whole entry, looked up): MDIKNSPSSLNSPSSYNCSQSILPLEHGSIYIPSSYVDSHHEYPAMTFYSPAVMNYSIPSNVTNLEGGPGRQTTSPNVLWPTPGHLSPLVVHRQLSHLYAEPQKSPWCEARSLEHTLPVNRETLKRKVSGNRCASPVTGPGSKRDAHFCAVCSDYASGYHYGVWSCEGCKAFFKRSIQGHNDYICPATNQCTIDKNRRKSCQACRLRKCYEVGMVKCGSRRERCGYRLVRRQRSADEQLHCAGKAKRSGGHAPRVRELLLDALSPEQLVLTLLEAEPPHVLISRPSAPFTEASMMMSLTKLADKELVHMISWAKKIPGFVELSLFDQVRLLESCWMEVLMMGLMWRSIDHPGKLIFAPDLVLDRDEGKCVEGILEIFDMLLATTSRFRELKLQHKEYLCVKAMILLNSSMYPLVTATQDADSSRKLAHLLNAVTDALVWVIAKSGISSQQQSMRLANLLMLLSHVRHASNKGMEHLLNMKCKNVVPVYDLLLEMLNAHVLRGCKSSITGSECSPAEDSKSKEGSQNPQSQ
Estrogen receptor (Homo sapiens), sequence (P03372 whole entry, looked up): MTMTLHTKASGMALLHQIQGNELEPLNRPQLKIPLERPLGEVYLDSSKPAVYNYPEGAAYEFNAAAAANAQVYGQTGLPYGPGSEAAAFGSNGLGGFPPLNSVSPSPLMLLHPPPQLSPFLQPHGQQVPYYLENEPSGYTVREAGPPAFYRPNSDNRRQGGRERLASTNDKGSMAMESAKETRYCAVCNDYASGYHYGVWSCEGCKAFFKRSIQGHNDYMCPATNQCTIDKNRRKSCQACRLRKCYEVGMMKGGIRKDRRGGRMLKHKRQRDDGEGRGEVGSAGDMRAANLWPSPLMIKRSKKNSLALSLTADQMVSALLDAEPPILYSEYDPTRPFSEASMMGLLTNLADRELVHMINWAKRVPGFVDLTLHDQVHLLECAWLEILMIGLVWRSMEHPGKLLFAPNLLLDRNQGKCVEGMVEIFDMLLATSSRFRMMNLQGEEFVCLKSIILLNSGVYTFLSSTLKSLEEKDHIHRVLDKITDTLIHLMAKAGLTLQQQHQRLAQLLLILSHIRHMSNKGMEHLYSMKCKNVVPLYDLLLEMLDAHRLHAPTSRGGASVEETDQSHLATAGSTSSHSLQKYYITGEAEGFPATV
Thyrotropin-releasing hormone receptor (Homo sapiens), sequence (P34981 whole entry, looked up): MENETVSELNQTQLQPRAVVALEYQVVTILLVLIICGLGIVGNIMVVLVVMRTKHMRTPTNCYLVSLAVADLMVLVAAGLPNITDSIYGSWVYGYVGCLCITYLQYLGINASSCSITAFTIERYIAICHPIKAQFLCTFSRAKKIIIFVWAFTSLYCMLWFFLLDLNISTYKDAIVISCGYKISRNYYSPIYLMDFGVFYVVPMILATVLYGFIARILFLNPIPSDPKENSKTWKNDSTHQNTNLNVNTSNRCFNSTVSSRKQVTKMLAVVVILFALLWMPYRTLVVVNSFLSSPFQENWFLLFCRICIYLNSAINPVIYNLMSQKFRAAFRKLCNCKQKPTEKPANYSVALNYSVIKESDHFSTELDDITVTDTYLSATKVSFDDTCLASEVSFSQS
Androgen receptor (Homo sapiens), sequence (P10275 whole entry, looked up): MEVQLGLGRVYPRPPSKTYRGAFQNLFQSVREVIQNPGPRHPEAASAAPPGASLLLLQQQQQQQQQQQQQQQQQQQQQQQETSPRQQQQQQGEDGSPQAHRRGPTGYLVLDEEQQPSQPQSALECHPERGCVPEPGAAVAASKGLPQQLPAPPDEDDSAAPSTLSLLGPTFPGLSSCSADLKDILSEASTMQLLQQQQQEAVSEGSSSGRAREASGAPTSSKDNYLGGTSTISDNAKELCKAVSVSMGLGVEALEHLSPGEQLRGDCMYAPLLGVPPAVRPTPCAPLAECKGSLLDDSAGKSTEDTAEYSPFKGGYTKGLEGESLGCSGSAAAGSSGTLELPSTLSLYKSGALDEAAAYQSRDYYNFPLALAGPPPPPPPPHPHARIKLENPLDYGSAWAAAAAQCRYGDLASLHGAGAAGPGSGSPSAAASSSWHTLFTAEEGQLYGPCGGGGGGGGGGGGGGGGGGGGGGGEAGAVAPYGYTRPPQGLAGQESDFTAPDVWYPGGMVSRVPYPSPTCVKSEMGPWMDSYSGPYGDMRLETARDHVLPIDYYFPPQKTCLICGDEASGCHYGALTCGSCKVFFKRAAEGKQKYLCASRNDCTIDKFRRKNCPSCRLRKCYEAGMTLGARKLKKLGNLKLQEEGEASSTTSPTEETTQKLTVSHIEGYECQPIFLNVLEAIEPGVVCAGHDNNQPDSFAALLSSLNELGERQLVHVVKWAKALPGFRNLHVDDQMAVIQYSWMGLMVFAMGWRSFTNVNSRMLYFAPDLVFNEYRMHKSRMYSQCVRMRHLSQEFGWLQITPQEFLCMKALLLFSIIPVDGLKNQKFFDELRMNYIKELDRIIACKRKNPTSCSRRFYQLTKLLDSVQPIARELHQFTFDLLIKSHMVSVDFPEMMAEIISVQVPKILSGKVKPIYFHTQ

For `CC(CC1c2ccccc2CCc2ccccc21)CN(C)C` (configuration not stated), the Potency result in assay [1], in assay [2], in [5], in assay [6], in assay [7] and in [9] was “inactive” in each case. Further, the Potency entry in assay [10], in [11] and in assay [12] was “inactive” throughout. Moreover, the Potency in assay [3] is 33.5 µM (active); in assay [4] it was 21.1 µM (active); in assay [8], 23.7 µM (active).
With `CN(C(=O)CN(CCO)CC(=O)N(C)C(C)(C)Cc1ccccc1)C(C)(C)Cc1ccccc1`, the Potency entry in assay [1], in assay [13], in [2], in [3], in [4] and in assay [6] was “inactive” throughout. In addition, the Potency entry in [7], in assay [14], in assay [8], in [9], in [10] and in assay [11] was “inactive” each time. Moreover, the Potency result in assay [12] and in assay [16] was “inactive” in each case. The molecule was classed as inactive in assay [15].
With `CCOc1ccc(Cc2nccc3cc(OCC)c(OCC)cc23)cc1OCC`, the Potency entry in [1], in assay [3], in assay [17], in assay [4], in assay [5] and in assay [7] was “inactive” each time. Further, the Potency result in [10] and in assay [12] was “inactive” in each case. Besides, the results for the Potency in [2], in [14] and in assay [8] were 29.8 µM (active), 16.8 µM (active) and 18.8 µM (active), respectively. In assay [18], the molecule was classed as inactive.
As to `Nc1cccc2c1CN(C1CCC(=O)NC1=O)C2=O` (configuration not stated), the Potency entry in [1], in assay [2], in [3], in assay [4], in [5] and in [19] was “inactive” in each case. Further, the Potency result in assay [6], in [7], in assay [14], in assay [8], in assay [9] and in assay [10] was “inactive” each time. The Potency result in assay [11], in assay [12] and in assay [16] was “inactive” in each case. Also, the result in assay [18] and in [15] was inactive.
As to `CCCCCCCC/C=C\CCCCCCCCO`, the Potency result in assay [1], in [13], in [2], in assay [3], in assay [4] and in assay [19] was “inactive” each time. Besides, the Potency entry in assay [6], in assay [7], in assay [8], in [9], in assay [10] and in assay [11] was “inactive” throughout. The Potency entry in assay [12] and in assay [16] was “inactive” throughout. The outcome in assay [18] and in [15] was inactive.
With `OCCOCC#CCOCCO`, the Potency result in assay [1], in assay [13], in [2], in [3], in assay [4] and in assay [5] was “inactive” each time. The Potency entry in assay [19], in assay [6], in [7], in [14], in assay [8] and in [9] was “inactive” throughout. The Potency result in [10], in assay [11], in assay [12] and in [16] was “inactive” each time. The call in assay [15] was inactive.
For the molecule `OC1(c2ccccc2)CCNCC1`, the Potency result in assay [1], in assay [2], in assay [3], in assay [17], in [4] and in [19] was “inactive” throughout. In addition, the Potency result in assay [6], in assay [8], in [9], in assay [10], in [11] and in assay [12] was “inactive” in each case. Moreover, the Potency result in [16] is “inactive”. For the same molecule, in assay [18], the molecule was called inactive.
In the case of `CC1(C)[C@@H](OC(=O)CCC(=O)O)CC[C@]2(C)[C@H]3C(=O)C=C4[C@@H]5C[C@@](C)(C(=O)O)CC[C@]5(C)CC[C@@]4(C)[C@]3(C)CC[C@@H]12`, the Potency entry in assay [1], in assay [2], in [3], in assay [4], in assay [19] and in assay [6] was “inactive” throughout. Moreover, the Potency result in assay [7], in assay [14], in assay [9], in [10], in assay [11] and in [12] was “inactive” throughout. Moreover, the Potency result in assay [16] is “inactive”. In addition, the outcome in assay [15] was inactive.
